Screens as filed in PubChem BioAssay.
This is a sample that favours compounds with a hit; in the whole collection about 21% have one here.
Shiga inhibitor: blocks Shiga toxin action in Vero cells | Vero cells, Shiga toxin protein synthesis inhibition reporter | inhibition, % at 38.7 µM | 9.2% of 290,000 active; in the data active = inhibition mostly above about 28%, no sharp cut-off; inactive = mostly below about 43%
HCV inh: HCV inhibition; Huh7.5.1 HCVcc-Cre infection, luciferase reporter, 44 h; Potency, µM (titrated, usually from 41.8 µM), most hits filed as inhibitors; 3.4% of 340,000 active; AID 651820
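Compounds are dispensed onto cells plated 4 h earlier at 1,000 per well, with HCVcc-Cre virus (about 0.5 moi) added next. Following 44 h of culture, luminescent signal is measured for 15 sec after 15 min with substrate at room temperature.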
HCMV inh: inhibitors of human cytomegalovirus; HFF cells, HCMV-luciferase reporter, 72 h; hits give low values; activity change, negative = inhibition, % at 57.5 µM; 4.5% of 410,000 active; in the data active = activity change below about -60%; inconclusive = no clear call, values can overlap the other calls; inactive = above about -39%
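Screen run at 2 compound doses on HFFs infected with reporter HCMV, MOI 1 PFU/cell. Luciferase activity from cell lysates at 72 h post infection gave inhibition relative to buffer-only and Salinomycin wells.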
Pf growth 96h: P. falciparum growth inhibition at 96 hour, primary screen for plastid delayed-death inhibitors; P. falciparum luciferase reporter growth, 96 h; Potency, µM (doses to about 28.7 µM), most hits filed as inhibitors; 6.9% of 320,000 active; AID 504834
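Luminescence readout: decreased luciferase signal marks inhibited growth of reporter-expressing P. falciparum in infected red cells (2% hematocrit, 0.05% parasitemia final), exposed to compound two generations (96 h, 37 C, 5% CO2).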
Pf growth 48h: inhibits P. falciparum growth in the first generation, 48 h; P. falciparum luciferase growth in erythrocytes, 48 h; Potency, µM (doses to about 28.7 µM), usual class: inhibitors; 5.9% of 310,000 active; AID 504832
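Luciferase-expressing P. falciparum in infected erythrocytes (2% hematocrit, 0.1% parasitemia final) in RPMI 1640/0.5% Albumax were exposed to compound for 48 hours at 37 C, 5% CO2; growth read as luminescence.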
CHX counter: affects cycloheximide protein synthesis inhibition readout, counter-screen; cell reporter, cycloheximide protein synthesis inhibition counterscreen; max response, %; 12% of 300,000 active; AID 2314; in the data active = max response mostly above about 13%, no sharp cut-off; inactive = mostly below about 14%; note: read at 38.3 µM for the half of the compounds with a filed dose
Numbers stand for hits; . = inactive; ? = inconclusive; / = no result shown; + = active, no number; [ ] = dose if it differs, or a comment. Unless noted, calls come from the whole dose curve; as a rule, active = well fitted inhibition curve with a large enough effect; inconclusive = small, poorly fitted or top-dose-only effect, or another doubt; inactive = no such curve, though single readings can be large or run the other way.

SMILES | Shiga inhibitor | HCV inh | HCMV inh | Pf growth 96h | Pf growth 48h | CHX counter
O=C(CCN1C(=O)c2ccccc2S1(=O)=O)Nc1ccccc1 | . | . | ? | . | . | .
O=[N+]([O-])c1ccc(P(=O)(Cc2ccccc2)c2ccccc2O)cc1 (stereo not drawn) | . | . | ? | . | .[0.00184 µM] | .
COc1ccc(NC2SC(=O)N(C)C2=O)cc1 (stereo not drawn) | 49 | . | . | . | . | .
Cc1cccc(-c2nc(CN3CCCC(C(=O)NCCc4ccc(Cl)cc4)C3)c(C)o2)c1 (stereo not drawn) | / | / | . | / | / | /
Nc1ccc(-c2ncc(-c3ccccc3)o2)cc1 | . | ? | ? | ? | 9.28µM | .
CC(C)(O)C#Cc1ccc(CN2CCN(Cc3ccsc3)C(CCO)C2)s1 (stereo not drawn) | . | . | . | 8.3µM | . | .
Cn1c(CN2CCN(c3cccc(Cl)c3)CC2)nc2ccccc21 | . | . | . | ? | 13µM | .
COC(=O)c1sc(NC(=O)c2ccc(Cn3cc(Cl)cn3)o2)c(C#N)c1C | . | . | -106 | . | . | .
O=C(Nc1ccnn1C1CCN(Cc2ccc3nonc3c2)CC1)c1cccc(F)c1 | . | ? | . | ? | ? | .
Cc1noc(C)c1NC(=O)N(C)C[C@H]1Oc2c(NC(=O)C3CCCCC3)cccc2C(=O)N([C@H](C)CO)C[C@@H]1C | / | 4µM | . | / | / | /
CCOc1ccc(NC(=O)c2ccccc2CO)cc1 | . | . | . | / | / | 31
Cc1ccc(C)c2[nH]c(=O)c(C(c3nnnn3Cc3ccco3)N3CCc4ccccc4C3)cc12 (stereo not drawn) | 78 | ? | . | 6.6µM | 12µM | 27
C[C@H](CO)N1C[C@H](C)[C@@H](CN(C)Cc2ccc(Oc3ccccc3)cc2)Oc2c(NC(=O)C3CC3)cccc2C1=O | / | 15.8µM | . | / | / | /
CCOc1ccc(CN(C)C(=O)c2cc(S(=O)(=O)N3CCCC3)ccc2C)cc1 | / | ? | . | ? | 12µM | /
COc1ccc(Cl)cc1N(CC(=O)N(C)C)S(=O)(=O)c1ccc(C)c([N+](=O)[O-])c1 | . | . | . | . | ? | .
CCN(CC)S(=O)(=O)c1cccc(C(=O)NCC2(N3CCOCC3)CCCCC2)c1 | / | . | . | ? | ? | /
COc1cccc(C2CC(c3cccs3)=NN2C(=O)c2ccco2)c1O (stereo not drawn) | . | 14µM | . | ? | ? | .
CCc1cccc(C)c1NC(=O)CCCn1nc(C)c2sc3ccccc3c2c1=O | / | / | . | / | / | /
COc1ccc(S(=O)(=O)NCCc2csc3nc(-c4ccccc4)nn23)cc1OC | / | / | . | / | / | /
CC[C@H](C)[C@H](NC(=O)[C@H](CO)NC(=O)[C@H](CC(C)C)NC(=O)[C@@H]1CCCN1C(=O)[C@@H]1CCCN1C(=O)[C@H](CC(=O)O)NC(=O)[C@@H](N)CC(=O)O)C(=O)N[C@@H](CC(=O)O)C(=O)N[C@@H](CC(C)C)C(=O)N[C@H](C(=O)N[C@@H](Cc1ccccc1)C(=O)N[C@@H](Cc1cnc[nH]1)C(=O)N[C@@H](CC(C)C)C(=O)N[C@@H](CC(C)C)C(=O)N[C@@H](CCCNC(=N)N)C(=O)N[C@H](C(=O)N[C@@H](CC(C)C)C(=O)N[C@@H](CC(C)C)C(=O)N[C@@H](CCC(=O)O)C(=O)N[C@@H](CC(C)C)C(=O)N[C@@H](C)C(=O)N[C@@H](CCCNC(=N)N)C(=O)N[C@H](C(=O)N[C@@H](CCC(N)=O)C(=O)N[C@@H](CO)C(=O)N[C@@H](CCC(N)=O)C(=O)N[C@@H](CCCNC(=N)N)C(=O)N[C@@H](CCC(=O)O)C(=O)N[C@@H](CCCNC(=N)N)C(=O)N[C@@H](C)C(=O)N[C@@H](CCC(=O)O)C(=O)N[C@@H](CCC(N)=O)C(=O)N[C@@H](CC(N)=O)C(=O)N[C@@H](CCCNC(=N)N)C(=O)N[C@H](C(=O)N[C@H](C(=O)N[C@@H](Cc1ccccc1)C(=O)N[C@@H](CC(=O)O)C(=O)N[C@@H](CO)C(=O)N[C@H](C(N)=O)C(C)C)[C@@H](C)CC)[C@@H](C)CC)[C@@H](C)O)[C@@H](C)O)[C@@H](C)O | . | / | / | / | / | .
CC(=O)NC(c1ccccc1)c1cc(Cl)c2cccnc2c1O (stereo not drawn) | . | 10µM | -95 | ? | 0.83µM | .
Cc1ccc(-c2nn(-c3ccccc3)cc2NC(=O)c2ccccc2)cc1 | 43.7 | ? | . | . | . | 18.6
COc1ccc2oc(=O)cc(CN3CCN(Cc4ccc(OC)c(OC)c4OC)CC3)c2c1 | . | 3.5µM | . | . | ? | .
Cc1ccc2nc(SC(C)C(=O)N3CC(C)OC(C)C3)[nH]c2c1 (stereo not drawn) | . | . | . | . | ? | .
Cc1ccc(C(=O)SC2=NCCS2)cc1 | . | . | . | 9.28µM | . | .
SMILES | Shiga inhibitor | HCV inh | HCMV inh | Pf growth 96h | Pf growth 48h | CHX counter
Cc1ccc(C(=O)CSc2cnc3ccccc3n2)cc1C | 70.0 | . | -60.9 | . | . | 63.3
O=C(Nc1ccc(Cl)cc1)Nc1nnc(SCc2ccc(Cl)cc2)s1 | . | . | . | 5.2µM | . | .
COc1ccc([N+](=O)[O-])cc1N(CC(=O)NC(C(C)C)C(C)C)S(C)(=O)=O | . | . | . | ? | . | .
Cc1cc(NC(=O)C(C)SCC(=O)OC(C)C(=O)Nc2ccc(F)cc2Cl)no1 (stereo not drawn) | / | . | . | . | ? | /
C#CCn1cc(/C=N/NC(=O)COc2cccc3cccnc23)c2ccccc21 | 26 | . | . | . | . | 12
CCOC(=O)N/N=C/c1ccccc1OCc1ccc(Cl)cc1 | 50.3 | . | ? | 2.08µM | 2.94µM | 34.3
O=C(Cc1ccccc1)N/N=C/c1ccccc1OCc1ccc(Cl)cc1 | . | ? | . | . | . | .
O=C(CCCc1ccccc1)NC1CC(=O)N(c2ccc(Cl)cc2)C1 (stereo not drawn) | / | / | . | / | / | /
CCCSc1nnc(-c2cccc(S(=O)(=O)N(C)C)c2)n1-c1cc(OC)ccc1OC | . | . | -62 | ? | ? | .
Cc1cc(/C=C2/C(=O)N(C)C(=S)N2C)ccc1N1CCCC1 | 93 | . | . | . | . | 32
O=C(CSc1nnnn1C1CC1)Nc1cccc(S(=O)(=O)N2CCCC2)c1 | / | . | -75 | ? | ? | /
COc1ccc(CCN2C(=O)c3cccnc3C2=O)cc1OC | . | . | . | ? | . | .
Cc1cccc(CC(=O)NCCN2CCCCC2)c1 | . | . | . | ? | . | .
Cc1ccc(-c2nc(CS(=O)(=O)CC(=O)Nc3ccc(Br)cc3F)c(C)o2)cc1 | / | / | . | / | / | /
COc1ccc(C2=Nc3ccccc3C2(O)CCN2C(=O)c3ccccc3C2=O)cc1 (stereo not drawn) | / | 0.891µM | . | / | / | /
COc1ccc(Nc2nccc3c2cc(-c2cccc(F)c2)n3C)cc1OC | / | / | . | / | / | /
C=CCNCCOCCOc1ccccc1-c1ccccc1 | 96.9 | . | ? | . | ? | 19.8
COc1ccc(C(CNC(=O)c2cccc(S(=O)(=O)N(C)c3ccccc3)c2)N2CCCC2)cc1 (stereo not drawn) | / | ? | . | ? | ? | /
O=C(Nc1ccc(Br)cn1)c1cccc2c1-c1ccccc1C2=O | . | . | . | . | . | .
COc1ccc(-n2nc(C(=O)O)c3ccccc3c2=O)cc1 | . | . | . | / | . | .
O=Cc1cc(-c2ccccc2)[nH]c1-c1ccccc1 | / | . | . | . | . | 24
Cc1ccc(CNC(=O)c2ccc(Cn3c(SCc4ccccc4F)nc4cccnc43)cc2)cc1 | / | / | . | / | / | /
O=C(CNS(=O)(=O)/C=C/c1ccccc1)OC1CCOC1=O (stereo not drawn) | . | . | . | . | . | .
COc1ccccc1-c1nc(SCC(=O)N(C)c2ccccc2)c2c(=O)n(C)c(=O)n(C)c2n1 | . | 6.3µM | . | ? | . | .
COc1nc(SC)nc(Cl)c1Cc1ccc(OC(C)C)cc1 | . | . | . | 1µM | . | .
Cc1nc(N)nc(N)c1Oc1ccc(Cl)cc1 | / | ? | . | / | / | /
CCOc1ccc(C(=O)Nc2ncccc2Cl)cc1 | 70.6 | . | . | . | . | 41.8
CCc1nc2ccccc2n1CCCCOc1ccc(Cl)cc1 | / | / | . | / | / | /
Cc1cccc(N2CCN(C(=O)COc3ccc4c(c3)CCC4)CC2C)c1 (stereo not drawn) | / | . | . | . | . | /
